# High-throughput results (PubChem BioAssay)
# Luciferase inh: Firefly luciferase inhibition profiling of diverse chemical library using quantitative high-throughput screening. Luciferin 4-monooxygenase (Photinus pyralis), P08659. purified P. pyralis luciferase, luminescence, biochemical. Potency, µM (titrated, usually from 115 µM), usual class: inhibitors. 76,000 compounds, 2.5% hits; further: nearly all actives have a fitted effect of over 65% in size
# Target sequence (P08659 whole entry, looked up): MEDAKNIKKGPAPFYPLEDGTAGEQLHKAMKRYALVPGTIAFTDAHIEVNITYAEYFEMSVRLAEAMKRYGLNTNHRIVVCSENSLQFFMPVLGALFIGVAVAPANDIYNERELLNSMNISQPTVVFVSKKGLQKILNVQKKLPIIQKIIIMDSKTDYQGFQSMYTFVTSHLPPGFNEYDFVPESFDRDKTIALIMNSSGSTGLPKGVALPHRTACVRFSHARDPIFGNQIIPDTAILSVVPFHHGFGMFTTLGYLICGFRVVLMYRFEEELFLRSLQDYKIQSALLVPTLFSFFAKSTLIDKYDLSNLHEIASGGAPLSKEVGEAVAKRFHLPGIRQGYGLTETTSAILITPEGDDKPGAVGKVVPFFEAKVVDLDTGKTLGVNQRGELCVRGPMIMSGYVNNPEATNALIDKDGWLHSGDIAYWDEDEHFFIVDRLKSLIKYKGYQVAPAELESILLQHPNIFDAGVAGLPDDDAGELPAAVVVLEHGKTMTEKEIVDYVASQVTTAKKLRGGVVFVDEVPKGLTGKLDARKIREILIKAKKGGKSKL
#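 FLuc 10nM, D-luciferin 10uM, ATP 10uM, Mg acetate 10mM, Tris acetate pH 7.5, Tween/BSA; cpd qHTS; enzyme added last; CCD luminescence.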
# HEK293 tox: Cytotoxic Profiling in HEK 293 Cell Line of Diverse Libraries Using Quantitative High-Throughput Screening | 94,000 compounds, 6.6% hits | Potency, µM (titrated, usually from 115 µM), for the others: top-dose activity change, negative = cytotoxicity, most hits filed as inhibitors | AID 1345083, 2018 | HEK 293 viability, ATP luminescence (CellTiter-Glo), 48-72 h; further: nearly all actives have a fitted effect of over 60% in size
#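 CellTiter-Glo luminescence (cellular ATP) was read after 48 or 72 hr of compound exposure at 37 degree Celsius. Cells were HEK 293 plated at 250 cells/well.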
# 3T3 cytotox: Cytotoxic Profiling in NIH 3T3 Cell Line of Diverse Libraries Using Quantitative High-Throughput Screening. NIH 3T3 viability, CellTiter-Glo ATP luminescence, 48-72 h. Potency, µM (highest dose often 96.7 µM), inactives show top-dose activity change, negative = cytotoxicity, usual class: inhibitors. 94,000 compounds, 4.3% hits. AID 1345082, 2018; further: nearly all actives have a fitted effect of over 55% in size
#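 Cytotoxicity was measured by CellTiter-Glo ATP luminescence after 48 or 72 h compound exposure at 37 °C. Mouse NIH 3T3 fibroblasts were seeded at 400 cells/well and dosed by 23 nL pin transfer.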
# NPR1 antag: Natriuretic polypeptide receptor (hNpr1) antagonism - Primary qHTS | Potency, µM (titrated, usually from 46.3 µM), without a hit: top-dose activity change, negative = inhibition, hits mostly inhibitors | Atrial natriuretic peptide receptor 1 (Homo sapiens), P16066 | HEK293 hNpr1 GloSensor cGMP, ANP-stimulated luminescence | 76,000 compounds, 1.6% hits; calls by dose curve; further: nearly all actives have a fitted effect of over 60% in size
#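 HEK293 cells stably expressing human Npr1 and cGMP GloSensor pGS-40F, loaded 2 h with 2% GloSensor reagent, given compound 30 min at room temperature. Luminescence read before and 20 min after 0.1 nM hNppA.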
# The depositor's hits bear a star; i = inactive; ? = inconclusive; . = no result given; [ ] = dose if it differs, or a comment. A selection: hits, their analogues and other compounds. The true share with any hit is near 11%. Unless noted, the call rests on the fitted dose curve; in most records, active means well fitted curve in the direction sought with a large enough effect; inconclusive means small, poorly fitted or top-dose-only effect, or another doubt; inactive means no such curve, though single readings can be large; an effect the other way counts as inactive or inconclusive. On the % scale 0 is the no-effect control and ±100 the full control effect; potency means the concentration at half of the fitted maximal effect.
SMILES,Luciferase inh,HEK293 tox,3T3 cytotox,NPR1 antag
O=C(Cc1ccc(N(Cc2cccc(F)c2)C(=O)c2ccco2)cc1)NCc1ccco1,i,89.1µM*,?,0.5%
Cc1ncsc1C(=O)N1CC(COc2ccccc2)C2(C1)CN(c1ccccc1)C2 (centres undefined),i,100µM*,?,1.0%[70.6 µM]
CC(C)NC(=O)c1nc(-c2ccc(Cl)nc2)c2ccccn12,.,?,35.5µM*,.
CCOC(=O)C1CCN(C(=O)c2ccc3nnc(C(C)(C)C)n3c2)CC1,.,-22.0%,-26.3%,.
CCOc1cc(=O)n2c(c1C(=O)Nc1ccc(F)c(F)c1)CCCC2,i,-4.5%,i,-0.2%
COc1ccc(C(=O)N2CCc3nc(-c4ccc(Cl)cc4)nc(-c4ccccc4)c3C2)cc1,i,39.8µM*,?,6.1%
COCc1nc2nc(-c3ccccc3)c(-c3ccc([S+](C)(=O)[O-])cc3)cc2n1C,i,i,89.1µM*,.
Cc1ccccc1CC(=O)N1CCC(Cc2nc(-c3cnccn3)no2)CC1,i,5.8%,-5.4%,-0.3%
Cc1ccccc1C(=O)NC1CCCN(c2ccc3nnc(C4CC4)n3n2)C1 (centres undefined),.,?,-25.0%,.
N#Cc1ccc(CN2CC[C@@H]3C(=O)NCCCCCCN(Cc4ccncc4)[C@@H]3C2)cc1,i,-10.6%,-28.3%,0.9%
COc1cccc(CN2CCc3c(cc(C(=O)Nc4cc(C)ccc4C)n3C)C2)c1,31.6µM*,?,?,-21.7%
CC(C)CC(=O)Nc1ccc2c(c1)CCC(=O)N2CC(C)C,i,?,-21.5%,2.5%
Cc1noc(C)c1[S+](=O)([O-])N1CCN(c2nccc(Nc3ccccc3F)n2)CC1,.,?,-39.0%,.
O=C(NCc1ccccc1)c1ccc2c(c1)n(Cc1ccc(F)cc1)c(=O)c1ccnn12,i,28.2µM*,31.6µM*,0.3%
CCNC(=O)N1CCCC(c2noc(COc3ccccc3)n2)C1 (centres undefined),31.6µM*,-10.9%,-28.3%,-24.6%
Cc1cc(NC(=O)c2ccc3c(c2)N(C)C2CCCCN2C3=O)ccc1F (centres undefined),22.4µM*,?,?,-24.2%
CCN(CC)c1cc(CCC(=O)NCc2ccccc2OC)ccn1,i,-3.8%,-11.4%,1.8%
CCCN(C)c1nccnc1OC1CCN(C(=O)C(C)C)C1 (centres undefined),22.4µM*,-16.5%,?,-13.8%
COc1ccc(CN2C[C@@H]3C[C@@H](C(N)=O)N(C(=O)C4CCCC4)c4cccc(c43)C2=O)cc1,.,-15.3%[57.5 µM],?,.
CN(Cc1cccc(C(F)(F)F)c1)C(=O)c1ccccc1Cl,i,56.2µM*,89.1µM*,-3.9%[70.6 µM]
CCN(CC)c1cc(CCC(=O)NCCOC)ccn1,i,-4.6%,-10.7%,9.6%
Cc1ccc(-c2cc3c(ccn3C(C)C)c(C(=O)NCc3c(C)cc(C)[nH]c3=O)n2)cn1,?,?,79.4µM*,0.6%[70.6 µM]
Cn1c(=O)n([C@H]2CCCN(C(=O)c3cccnc3)C2)c2ncccc21,.,-9.1%,-17.4%,.
CN1CCN([C@@H]2[C@H](O)[C@H](CO)O[C@@H]2CNC(=O)c2ccccc2)CC1,i,0.5%[172 µM],-2.9%[174 µM],-3.7%[70.6 µM]
O=C(Nc1cccnc1)[C@@H]1C[C@@H](c2ccc(F)cc2)N(Cc2ccccc2)C1,i,?,79.4µM*,?
SMILES,Luciferase inh,HEK293 tox,3T3 cytotox,NPR1 antag
Cc1ccc([S+](=O)([O-])N2CCc3nc(-c4ccc(Cl)cc4)nc(-c4ccccc4)c3C2)cc1,28.2µM*,?,-12.6%,-2.0%
CCNc1ncnc2sc3c(c12)CCN(Cc1ccc[nH]1)C3,i,?,39.8µM*,-9.0%
O=C1Nc2ccccc2CN(Cc2ccc(Cl)cc2)C12CCNCC2,i,20µM*,14.1µM*,-15.7%
Cn1ncc(N2CCC(NC(=O)c3ccc4c(c3)OCO4)CC2)cc1=O,i,-10.6%,-0.7%,-3.7%
Cc1noc2c(N3CC[S+](=O)([O-])CC3)cc(-c3ccccc3)nc12,i,1.7%[172 µM],?,11.9%[70.6 µM]
COc1ccc(CCNC(=O)c2cc(-c3ccccc3F)nc3c2cnn3C)cc1,.,35.5µM*,?,.
COc1ccc(NC(=O)c2ccc3c(c2)C2(CCN(C)C2)CN3Cc2ccccc2)cc1 (centres undefined),i,70.8µM*,50.1µM*,-4.0%[70.6 µM]
CNC(=O)c1cc(C2CC2)nc2c1c(C1CCCN1C(=O)c1cccc(Cl)c1)nn2C (centres undefined),.,i,-1.9%,.
Cc1ccc(C(=O)N2CCN(c3ccc4nnc(C5CC5)n4n3)CC2)cc1,.,i,-17.6%,.
CCc1cccc(OCC(=O)c2ccc3c(c2)N(CC(=O)N(C)Cc2ccccc2)C(=O)CO3)c1,i,?,?,12.6µM*
O=C(c1nc2cccnc2n(C2CCCC2)c1=O)N1CCN(C(=O)C2CC2)CC1,.,i,-11.8%,.
COc1ccc(-c2cc3c(cn2)CN(CCc2ccccc2)CCN3)cc1OC,70.8µM*,63.1µM*,39.8µM*,-19.1%[70.6 µM]
O=C(Nc1cccc(Cl)c1)c1ccnc(-c2nnc3ccc(N4CCOCC4)nn23)c1,i,?,?,-8.8%[70.6 µM]
CCN1c2cc(C(=O)Nc3ccc(Br)cc3)ccc2C(=O)N2CCCCCC21 (centres undefined),i,?,39.8µM*,-11.6%
C#CCNC(=O)[C@@H]1Cc2cn(CC=C)c3cccc(c23)[C@H](CC(C)C)N1,i,?,?,-8.4%[70.6 µM]
Cc1ccc(Nc2ccnc(N3CCCC3C(=O)N3CCN(C)CC3)n2)cc1 (centres undefined),.,-29.4%,-25.6%,.
Cn1nccc1-c1ccc2ncn(-c3ccc(F)cc3F)c(=O)c2n1,i,63.1µM*,?,2.3%[70.6 µM]
CCC(=O)NC[C@@H]1CC[C@H]2C[C@@H]1C2(C)C,i,-10.9%[230 µM],-27.3%[174 µM],5.7%[70.6 µM]
CC1CCCN(C(=O)Cc2cccn2-c2ccc(F)cc2)C1 (centres undefined),i,?,-7.7%,-3.3%
COc1cccc(Nc2cnc3ccc(-c4cccc(CO)c4)nn23)c1,i,?,?,-16.5%[70.6 µM]
COc1ccccc1Nc1ccnc(N2CCC[C@H]2C(=O)N2CCC(Cc3ccccc3)CC2)n1,.,39.8µM*,?,.
COc1ncc(-c2ccc3ncn(C4CC4)c(=O)c3n2)cn1,?,i,?,3.6%[70.6 µM]
